Bioassay records (PubChem)
ROMK primary = modulates human ROMK potassium channel activity; P48048; Tet-inducible ROMK, thallium flux fluorescence; actives lie on both sides; B-score at 10 µM; 2% of 130,000 active; AID 1918;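 active means signal ratio slope over the read window, or its plate-corrected B-score, at least 3 SD from the plate mean, either direction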;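 further: B-score of the F/F0 ratio slope over 7 to 12 s after thallium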
Target sequence (P48048 whole entry, looked up): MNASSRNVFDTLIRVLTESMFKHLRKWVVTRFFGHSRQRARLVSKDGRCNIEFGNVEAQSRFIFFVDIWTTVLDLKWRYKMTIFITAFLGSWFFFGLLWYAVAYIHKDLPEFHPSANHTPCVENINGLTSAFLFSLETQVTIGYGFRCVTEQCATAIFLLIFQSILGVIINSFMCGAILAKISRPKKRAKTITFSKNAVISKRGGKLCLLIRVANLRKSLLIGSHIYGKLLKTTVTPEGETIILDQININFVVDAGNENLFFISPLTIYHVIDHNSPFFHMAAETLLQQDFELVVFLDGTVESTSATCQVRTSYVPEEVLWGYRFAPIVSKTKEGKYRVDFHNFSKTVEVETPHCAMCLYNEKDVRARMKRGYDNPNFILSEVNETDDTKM
HMGR II inh = E. faecalis class II HMG-CoA reductase inhibition; purified E. faecalis HMGR, NADPH absorbance 340 nm kinetic; 0.41% of 190,000 active; inhibition, % at 10 µM;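 active means inhibition above a set limit, the median over all tested compounds plus 3 SD, cut at about 9.5% in these data; inconclusive means no clear call, values can overlap the other calls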;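 further: enzyme runs in reverse so mevalonate oxidation gives rising NADPH absorbance; 0% = complete reaction with DMSO and 100% = background rate lacking mevalonate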
HSV augment = HSV replication enhancement. maximum fold increase. 0.005% of 220,000 active. HSV replication augmentation in cells, fold increase; in the data active means maximum fold increase above about 1.5; inconclusive means no clear call, values can overlap the other calls; tested in PC3 cells
Arbovirus anti = antivirals against arbovirus infection; arbovirus infection cell-based antiviral screen; inhibition, % at 10 µM; 0.37% of 200,000 active; in the data active means inhibition above about 30%
Calpain2 inh = inhibitors of pig calpain II; purified calpain II, fluorogenic peptide substrate, 30 min; inhibition, % at 16 µM; 0.37% of 220,000 active; AID 1236;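 active means inhibition above about 50%, limit read from the data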
* marks the source's active call; other numbers are inactive results; i = inactive; ? = inconclusive; . = no result given. An excerpt weighted towards active compounds, which were near 2.1% of everything screened.

SMILES | ROMK primary | HMGR II inh | HSV augment | Arbovirus anti | Calpain2 inh
CN1C(=O)CC(N2CCN(CCN=CC3=C(O)CC(C)(C)CC3=O)CC2)C1=O (configuration not stated) | 0.97 | 2 | i | 0 | -18
Cn1c(=O)c2[nH]c(-c3ccccc3)c(O)c2n(C)c1=O | . | -4 | ? | -10 | 7
CCn1c(COc2ccc(Cl)cc2)nnc1SCc1ccc(C#N)cc1 | -1.5 | -5 | i | -1 | -3
COc1ccc(-n2c(=O)c3ccccc3n(Cc3ccccc3F)c2=O)cc1OC | 1.1 | -3 | i | 10 | -45
O=C(Nc1ccccc1)Nc1ccc(C(=O)N2CCCC2)cc1 | 0.14 | 9.6* | i | -12 | -15
O=S(=O)(Nc1nc2ccccc2nc1Nc1cccc(S(=O)(=O)N2CCCCC2)c1)c1ccccc1 | . | -6 | i | 5 | 42
Cc1c(Nc2cc(N3CCOCC3)c3nonc3c2[N+](=O)[O-])c(=O)n(-c2ccccc2)n1C | 0.69 | -1 | i | 3 | 8
O=C(Nc1ccccc1)c1ccccc1O | . | -1 | i | 10 | -65
CCC(=O)c1ccc(OCCn2cnc3ccccc32)cc1 | -1.5 | 2 | i | 5 | 29
COCCNC(=O)CCc1nnc(C2(c3ccc(Cl)cc3)CCC2)o1 | -0.024 | 13* | i | 7 | -5
O=C(N/N=C/c1c(O)n(Cc2ccccc2)c(=O)c2ccccc12)c1cccnc1 | -4.4* | -1 | i | -24 | -77
CC1(C)Nc2ccccc2N(CCC(=O)N2CCOCC2)C1=O | . | -3 | i | 1 | -24
COC(=O)[C@H](CC(C)C)NC(=O)Nc1ccccc1F | . | . | i | . | -9
CCOC(=O)c1nc(NCc2cccc(OC)c2)c2ccccc2n1 | 0.46 | 0 | i | -3 | -2
C(=N\Nc1nc(-c2ccccc2)cs1)/c1ccco1 | . | -11 | i | 36* | 16
COc1cc(CNc2ccc(O)cc2)cc(Br)c1OCc1ccccc1F | . | -13 | i | -6 | 35
CCCc1[nH]nc2c1C(c1ccc(OC)c(CSC3=NCCS3)c1)C(C#N)=C(N)O2 (configuration not stated) | -3.1* | -4 | i | -15 | -21
CCOC(=O)c1[nH]c2ccc(OC)cc2c1NC(=O)NC(C)C | . | -9 | i | 0 | -417
COc1cccc2sc(Nc3nc(-c4ccncc4)cs3)nc12 | 1 | -8 | i | -9 | -30
CC(C)(C)NC(=O)/C(=C\c1ccco1)NC(=O)c1cccs1 | -0.25 | 11* | i | 4 | -1
N#CCCCn1c(=O)oc2ccccc21 | 0.45 | 15* | i | 0 | -35
COC(=O)C1=C(C)NC(C)=C(C(=O)OC)C1c1ccccc1[N+](=O)[O-] | -2.5* | 2 | i | -27 | -129
NC(=O)/C(=N\OC(=O)c1ccco1)c1nc(-c2ccc(Br)cc2)cs1 | . | -2 | i | 44* | -14
O=C(NCc1n[nH]c(=S)n1-c1ccccc1)c1cccs1 | 0.022 | 12* | i | 4 | -14
COc1ccc(Nc2nc(NC(C)(C)C)nc(N3CCCC3)n2)c(OC)c1 | . | 0 | i | 13 | -9
SMILES | ROMK primary | HMGR II inh | HSV augment | Arbovirus anti | Calpain2 inh
COc1ccc(NC(=S)N(CCCN2CCOCC2)Cc2cn(C)c3ccccc23)cc1 | -0.68 | -2 | i | 13 | 54*
Cc1cc(SCn2nnc3ccccc3c2=O)nc2ccccc12 | -0.00012 | 115* | i | -11 | 26
O=S(=O)(Nc1nc2ccccc2s1)c1ccc(Cl)nc1 | . | . | i | . | 16
COC(=O)C1=C(C)N(Cc2ccco2)C(=O)/C1=C\c1ccc([N+](=O)[O-])cc1 | -0.87 | 10* | i | -8 | -15
O=C(Nc1cc(S(=O)(=O)N2CCOCC2)ccc1O)c1ccc(NS(=O)(=O)c2ccc(Cl)s2)cc1 | -0.16 | 3 | i | 6 | 11
COC(=O)C1=C(C)N(Cc2ccco2)C(=O)N[C@@H]1c1ccccc1 | 0.99 | 11* | i | -3 | 6
CCOc1ccc(-n2c(C)cc(/C=C3/C(=N)N4C(=NC3=O)SN=C4S(C)(=O)=O)c2C)cc1 | -0.021 | -7 | i | 42* | -106
N#CC(C#N)=C1C=CC=CN1/C(=C\c1ccco1)C(=O)c1ccc(Br)cc1 | . | 0 | i | -48 | -45
CC(=O)Nc1nc2c(s1)C(=O)NCCC2 | 1.3 | -2 | i | 1 | 14
Cn1c(=S)[nH]c2scc(-c3cccs3)c2c1=O | 4* | -7 | i | 6 | 18
Cc1ccc(F)c(NC(=O)/C(C#N)=C(\O)c2ccc(C(C)(C)C)cc2)c1 | 5.7* | -4 | i | 15 | 18
CSc1nc(C)c(CCO)c(=O)[nH]1 | 0.4 | -2 | i | 31* | 14
S=C(NCc1ccco1)N/N=C/c1ccc(Cl)cc1 | 0.35 | 1 | i | 1 | 68*
CCc1ccc2c(c1)C(c1ccc([N+](=O)[O-])cc1)=NNC(c1ccc(C)cc1)=N2 | 1.7 | -7 | i | -10 | 61*
CCCCC(CC)CNC(=O)C(=O)c1ccccc1NC(C)=O (configuration not stated) | -0.13 | 2 | i | -15 | -10
CCc1ccc(Cc2cnc(NC(=O)C3=NCCN3)s2)cc1 | 0.25 | -5 | i | -17 | -12
CCCCCCCCCCCNC(=O)c1ccoc1C | -0.5 | -5 | i | 18 | -18
CCC(C)NC(=O)NCc1ccccc1F (configuration not stated) | -0.032 | -5 | i | 3 | -18
Cc1ccccc1C(=O)NNC(=O)CSc1nc(-c2ccccc2)cc(=O)[nH]1 | -0.83 | 1 | i | 5 | 11
CN(C(=O)CCN1C(=O)C(C)(C)Nc2ccccc21)c1ccccc1 | 1.1 | 36* | i | 11 | 14
c1ccc(CSc2ccc(-c3cccnc3)nn2)nc1 | -0.41 | -8 | i | 30* | 7
COC(=O)C(C(=O)Nc1ccccc1C)C1CCCCCC1 (configuration not stated) | 0.87 | -2 | i | -3 | 4
COc1ccc(/C=N/n2cncn2)cc1Cn1nc(C)c([N+](=O)[O-])c1C | . | . | i | . | -6
O=C(CCNC(=O)c1ccccc1Cl)Nc1nnc(C2CC2)s1 | 1.2 | -4 | . | 11 | -1
COc1ccc(NS(=O)(=O)c2ccc3c(c2)NC(=O)CO3)cc1 | -2 | -9 | i | 0 | -8
SMILES | ROMK primary | HMGR II inh | HSV augment | Arbovirus anti | Calpain2 inh
Cc1ccccc1/C=C1\SC(=S)N(/N=C/c2cc([N+](=O)[O-])ccc2O)C1=O | 0.87 | -3 | i | 5 | -87
CC(C)COC(=O)Nc1nnc(SCCOc2ccccc2)s1 | . | 13* | i | 13 | -4
NS(=O)(=O)c1ccc(NC(=S)NC(=O)c2ccc(Br)o2)cc1 | . | -3 | i | -7 | 7
Nc1c(-c2ccccc2)c(CSc2nc3ccccc3[nH]2)nn1-c1cccc(Cl)c1 | -2 | 3 | i | 34* | -3
CC(=O)c1sccc1NC(=O)CC(C)(C)CC(=O)O | 0.97 | . | i | . | 13
NCC/C=C1/c2ccccc2CSc2ccccc21 | -5.2* | -3 | i | -36 | -27
Cc1ccc2c(c1)c(Sc1ccccc1)c(CC(=O)O)n2C | 2 | 0 | i | 31* | 4
N#C/C(=C\c1cc2ccccc2nc1N1CCOCC1)C(=O)Nc1ccc(N2CCOCC2)cc1 | . | -6 | i | 5 | -11
CCOCc1cc(=O)[nH]c(SC)n1 | . | . | i | . | -3
